Cycloheximide cs: Cycloheximide Counterscreen for Small Molecule Inhibitors of Shiga Toxin. cell reporter, cycloheximide protein synthesis inhibition counterscreen. max response, %. AID 2314, 2010. 12% of 300,000 active; in the data active = max response mostly above about 13%, no sharp cut-off; inactive = mostly below about 14%; also: read at 38.3 µM for the half of the compounds with a filed dose; 0% is about no effect
SARS PLP yeast: qHTS of Yeast-based Assay for SARS-CoV PLP; 0.19% of 330,000 active; Potency, µM (series often up to 32.9 µM), without a hit: at the highest dose activity, positive = growth rescue, hits mostly activators; S. cerevisiae expressing SARS-CoV PLpro, growth rescue; calls by dose curve; also: potency is read from the fitted curve at half-maximal effect; 0% is about no effect; nearly all actives have a fitted effect of over 55% in size
LmPK inhibitor: qHTS Assay for Inhibitors of Leishmania Mexicana Pyruvate Kinase (LmPK); Q27686; purified LmPK, Kinase-Glo ATP luminescence, 1 h; 0.37% of 290,000 active; Potency, µM (highest dose often 57.5 µM), for the others: at the highest dose activity change, negative = inhibition, most hits filed as inhibitors; AID 1721, 2009; also: potency is read from the fitted curve at half-maximal effect; % is scaled to controls: 0 for no effect and ±100 for the full control effect
Target sequence (Q27686 whole entry, looked up): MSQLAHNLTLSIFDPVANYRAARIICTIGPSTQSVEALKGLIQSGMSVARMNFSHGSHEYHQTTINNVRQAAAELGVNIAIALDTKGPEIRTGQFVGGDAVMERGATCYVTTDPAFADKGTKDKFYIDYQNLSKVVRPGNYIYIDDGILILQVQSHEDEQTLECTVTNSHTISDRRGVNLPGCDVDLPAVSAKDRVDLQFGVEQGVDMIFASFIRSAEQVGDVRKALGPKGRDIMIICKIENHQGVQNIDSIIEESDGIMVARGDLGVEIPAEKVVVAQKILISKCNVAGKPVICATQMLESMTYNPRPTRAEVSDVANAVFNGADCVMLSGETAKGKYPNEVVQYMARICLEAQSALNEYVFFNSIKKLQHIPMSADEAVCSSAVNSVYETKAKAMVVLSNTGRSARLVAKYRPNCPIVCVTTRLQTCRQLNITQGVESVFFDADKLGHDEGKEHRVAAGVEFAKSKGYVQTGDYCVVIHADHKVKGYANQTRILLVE
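qHTS format; LmPK 0.1 nM; substrates PEP 0.5 mM and ADP 0.1 mM. One-hour room-temperature incubation, then coupled luciferase luminescence; 0.5 nM enzyme wells mark activation.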
Tb PYK inh: qHTS of Trypanosoma Brucei Inhibitors. TbPYK enzyme, Kinase-Glo Plus ATP luminescence, 45 min. Potency, µM (top dose mostly 76.8 µM), inactives show top-dose activity, negative = inhibition, hits mostly inhibitors. 0.12% of 410,000 active; also: potency is read from the fitted curve at half-maximal effect; % is scaled to controls: 0 for no effect and ±100 for the full control effect; nearly all actives have a fitted effect of over 50% in size
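In this concentration-response screen, enzyme-free wells defined baseline while DMSO plates tracked drift. Each reaction combined TbPYK, substrate, compound and 130 uM ADP for 45 min at room temperature. Kinase-Glo Plus luminescence gave the signal.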
NS1 function inh: qHTS Assay for Inhibitors of Influenza NS1 Protein Function. Potency, µM (series often up to 46.1 µM), for inactives: at the highest dose activity, positive = more growth. 0.4% of 270,000 active. AID 2326, 2010; calls by dose curve; also: potency is read from the fitted curve at half-maximal effect; actives are rising curves; nearly all actives have a fitted effect of over 50% in size
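A cell-based growth assay was used: compounds that relieve NS1-induced slow growth of budding yeast raise OD600. Assay medium was yeast nitrogen base with ammonium sulphate and -URA supplement, pH 6.0, with 2% galactose.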
Shiga inhibitor: A qHTS for Small Molecule Inhibitors of Shiga Toxin | inhibition, % at 38.7 µM | Vero cells, Shiga toxin protein synthesis inhibition reporter | 9.2% of 290,000 active | AID 2315, 2010; in the data active = inhibition mostly above about 28%, no sharp cut-off; inactive = mostly below about 43%; also: 0% is about no effect
* marks the source's active call; other numbers are inactive results. Only a selection was taken, and hits are over-represented in it overall. Unless noted, calls follow the shape of the dose curve; as a rule, active = well fitted curve in the direction sought with a large enough effect; inconclusive = small, poorly fitted or top-dose-only effect, or another doubt; inactive = no such curve, though single readings can be large; an effect the other way counts as inactive or inconclusive.

What do the screens show for `O=C1c2ccccc2C(=O)N1OCc1c(F)cccc1Cl`?
Cycloheximide cs: 21.9*; SARS PLP yeast: -0.3%; LmPK inhibitor: 0.2%; Tb PYK inh: -2.7%; NS1 function inh: -3.8%; Shiga inhibitor: 16.5

Results for COc1cc(OC)cc(-c2nnc3n2N=C(c2ccccc2OC)CS3)c1 ?
Cycloheximide cs: -2.5; Shiga inhibitor: -6.8

Results for CN(C(=O)CNC(=O)c1ccc(Br)o1)C1CCCCC1 ?
Cycloheximide cs: 20.8*; SARS PLP yeast: -2.4%; LmPK inhibitor: -0.1%; Tb PYK inh: 6.6%; NS1 function inh: 5.9%; Shiga inhibitor: 78.2*

What do the screens show for `O=C(N/N=C/c1cnc(N2CCOCC2)s1)c1ccccc1`?
Cycloheximide cs: 19.8*; SARS PLP yeast: 2.1%; LmPK inhibitor: -1.5%; Tb PYK inh: 0.5%; NS1 function inh: 1.1%; Shiga inhibitor: 37.5

What do the screens show for `Cc1ccc(-n2c(-c3ccccc3)n[nH]c2=S)cc1`?
Cycloheximide cs: -2.1; SARS PLP yeast: -5.6%; LmPK inhibitor: inconclusive; Tb PYK inh: inconclusive; NS1 function inh: -4.2%; Shiga inhibitor: -10.7

What do the screens show for `CN1CCN(c2ccc(C=O)cc2)CC1`?
Cycloheximide cs: 9.3; SARS PLP yeast: 1.0%; LmPK inhibitor: -3.8%; Tb PYK inh: -3.5%; NS1 function inh: -0.3%; Shiga inhibitor: -3.7

What do the screens show for `Cc1ccc(C2C(C(=O)c3cccs3)=C(O)C(=O)N2c2ccc(S(N)(=O)=O)cc2)cc1` (configuration not stated)?
Cycloheximide cs: 24.5*; SARS PLP yeast: 6.2%; LmPK inhibitor: 4.1%; Tb PYK inh: -4.3%; NS1 function inh: inconclusive; Shiga inhibitor: 40.4

How did O=C(O)c1ccc(N2Cc3ccccc3C2)cc1O do in these assays?
Cycloheximide cs: 28.6*; SARS PLP yeast: 3.0%; LmPK inhibitor: 14.1µM*; Tb PYK inh: inconclusive; NS1 function inh: inconclusive; Shiga inhibitor: 56.5*

How did O=C(NC1CCCCCCC1)c1ccc(Br)o1 do in these assays?
Cycloheximide cs: 24.9*; SARS PLP yeast: -3.5%; LmPK inhibitor: -1.3%; Tb PYK inh: -14.3%; NS1 function inh: -31.9%; Shiga inhibitor: 83.5*

How did O=C(Nc1ccc(Nc2ccccc2)cc1)c1ccc(Br)cc1 do in these assays?
Cycloheximide cs: -3.8; SARS PLP yeast: inconclusive; LmPK inhibitor: -2.4%; Tb PYK inh: -3.8%; NS1 function inh: 9.1%; Shiga inhibitor: -7.1

Results for CCN(Cc1cccs1)C(=O)CN1C(=O)NC(c2ccccc2)(c2ccccc2)C1=O ?
SARS PLP yeast: -2.2%; Tb PYK inh: 0.8%

Results for O=C(O)c1ccc(-c2cccc([N+](=O)[O-])c2)o1 ?
Cycloheximide cs: 5.2; SARS PLP yeast: 3.5%; LmPK inhibitor: 2.9%; Tb PYK inh: -1.3%; NS1 function inh: 1.8%; Shiga inhibitor: 21.8

How did O=C(O)c1ccc(N2CCCCC2)cc1O do in these assays?
Cycloheximide cs: 3.1; SARS PLP yeast: -0.1%; LmPK inhibitor: 1.6%; Tb PYK inh: 3.4%; NS1 function inh: 6.3%; Shiga inhibitor: 19.1

What do the screens show for `O=C(NC1CCCCC1)c1ccc(-c2cccc([N+](=O)[O-])c2)o1`?
Cycloheximide cs: 55.6*; SARS PLP yeast: -13.0%; LmPK inhibitor: 4.4%; Tb PYK inh: 0.4%; NS1 function inh: -9.7%; Shiga inhibitor: 74.1*

What do the screens show for `Oc1ccc([C@H]2CNCc3c2ccc(O)c3O)cc1O`?
Tb PYK inh: 3.16µM*

How did O=C(COC(=O)CCC(=O)c1cccs1)NCCc1ccccc1 do in these assays?
SARS PLP yeast: -0.5%; Tb PYK inh: -20.2%

Results for S=c1[nH]nc(Cn2c(-c3ccccn3)nc3ccccc32)n1-c1ccc2c(c1)OCCO2 ?
Cycloheximide cs: 62.5*; SARS PLP yeast: -1.7%; LmPK inhibitor: inconclusive; Tb PYK inh: 15.8µM*; NS1 function inh: 6.3%; Shiga inhibitor: 84.5*

How did Oc1ccc(-c2n[nH]c(=S)n2-c2ccc3c(c2)OCCO3)cc1 do in these assays?
Cycloheximide cs: 36.8*; SARS PLP yeast: 24.4%; LmPK inhibitor: inconclusive; Tb PYK inh: 4.47µM*; NS1 function inh: 15.7%; Shiga inhibitor: 58.9*

What do the screens show for `Cc1ccccc1Oc1ccc(NC(=O)C2CC=CCC2C(=O)O)cc1` (configuration not stated)?
Cycloheximide cs: -2.0; SARS PLP yeast: 0.1%; LmPK inhibitor: -1.8%; Tb PYK inh: -3.9%; NS1 function inh: 0.9%; Shiga inhibitor: 0.7

How did CC(C)CCNC(=O)C(=O)NC1CCCC1 do in these assays?
Cycloheximide cs: 10.6*; SARS PLP yeast: -36.5%; LmPK inhibitor: 1.4%; Tb PYK inh: -2.5%; NS1 function inh: -2.2%; Shiga inhibitor: 37.5*

How did O=S(=O)(c1c(F)cccc1F)N1CCN(S(=O)(=O)c2c(F)cccc2F)CC1 do in these assays?
Cycloheximide cs: 0.3; Shiga inhibitor: -9.1

How did Cc1ncc([N+](=O)[O-])n1CCN=[N+]=[N-] do in these assays?
NS1 function inh: 0.0%

What do the screens show for `Nc1ncnc2nc(-c3ccc(C[P+](c4ccccc4)(c4ccccc4)c4ccccc4)cc3)[nH]c12`?
NS1 function inh: -3.8%

Results for Cc1cc(N2Cc3ccccc3C2)ccc1C=O ?
Cycloheximide cs: 19.2*; SARS PLP yeast: -9.7%; LmPK inhibitor: -16.7%; Tb PYK inh: 2.8%; NS1 function inh: -40.0%; Shiga inhibitor: 69.8*

How did CC(C)CCNC(=S)NC1CCCC1 do in these assays?
Cycloheximide cs: -0.9; SARS PLP yeast: 25.9%; LmPK inhibitor: -0.4%; Tb PYK inh: 0.0%; NS1 function inh: -38.4%; Shiga inhibitor: -4.9

Results for Cc1nc(Cn2c3ccc(NC(=S)NC4CCCCC4)cc3c(=O)n2C)cs1 ?
Tb PYK inh: 2.3%

Results for O=[N+]([O-])c1ccc2c(c1)S(=O)(=O)C=C2 ?
Cycloheximide cs: -9.0; Shiga inhibitor: -14.9

How did COc1cc(CN2C[C@@H](CO)O[C@@H](n3cnc4c(NCCCO)ncnc43)C2)cc(OC)c1OC do in these assays?
Tb PYK inh: 1.4%

How did CN(C)c1ccc(/C=N\NC(=O)c2csnn2)cc1 do in these assays?
Cycloheximide cs: 18.1*; SARS PLP yeast: -7.9%; LmPK inhibitor: -26.6%; Tb PYK inh: -12.6%; NS1 function inh: -23.5%; Shiga inhibitor: 32.5*

What do the screens show for `COc1cccc(C(=O)Nc2ccc(NC(=O)C3CC=CCC3C(=O)O)cc2)c1` (configuration not stated)?
Cycloheximide cs: 24.4*; SARS PLP yeast: 3.8%; LmPK inhibitor: -2.3%; Tb PYK inh: 7.3%; NS1 function inh: 4.0%; Shiga inhibitor: 76.8*
